# According to PubChem BioAssay (NCATS):
# Results filed as inconclusive are left out. Unmarked numbers belong to inactive results. Calls of active or inactive are those of the source. Calls come from the whole dose curve; as a rule, active = well fitted inhibition curve with a large enough effect; inconclusive = small, poorly fitted or top-dose-only effect; inactive = flat fitted curve, though single readings scatter.
# Columns and labels:
# [1] = test system: HEK293; assay: Cytotoxic Profiling of Annotated Libraries Using Quantitative High-Throughput Screening (AID 1296008); settings: Five cell lines viability, CellTiter-Glo ATP luminescence, 48-72 h; max response: hits give low values
# How it was run: (§1)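 Compounds were pin-transferred onto cells and incubated 48 or 72 hr at 37 degree Celsius, 95% humidity. CellTiter-Glo was added, plates sat 10 min at room temperature, then ATP-coupled luminescence was imaged as the viability read-out.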
# [2] = test system: KB-3-1; assay: as above; settings: Five cell lines viability, CellTiter-Glo ATP luminescence, 48-72 h; max response: hits give low values
# How it was run: as §1
# [3] = test system: NIH3T3; assay: as above; settings: Five cell lines viability, CellTiter-Glo ATP luminescence, 48-72 h; max response: hits give low values
# How it was run: as §1
# [4] = test system: MCC-26; assay: qHTS assay to identify novel small-molecules to repurpose for Merkel cell carcinoma treatment (AID 1296009); settings: MCC and control cell lines, CellTiter-Glo viability, 72 h; series mostly up to 46 µM
# How it was run: (§2)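 Luminescence from CellTiter-Glo, read 10 min after addition at room temperature, reported viability following a 72 hr, 37 degree celsius treatment with NPC or MIPE compounds in titration; values normalized to plate controls.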
# [5] = test system: HaCat; assay: Cytotoxic Profiling of Annotated Libraries Using Quantitative High-Throughput Screening (AID 1296008); settings: Five cell lines viability, CellTiter-Glo ATP luminescence, 48-72 h; max response: hits give low values
# How it was run: as §1
# [6] = test system: MCC-13; assay: qHTS assay to identify novel small-molecules to repurpose for Merkel cell carcinoma treatment (AID 1296009); settings: MCC and control cell lines, CellTiter-Glo viability, 72 h; series mostly up to 46 µM
# How it was run: as §2
# [7] = test system: HACAT; assay: as above; settings: MCC and control cell lines, CellTiter-Glo viability, 72 h; at 44.8 µM (top of the series) unless noted
# How it was run: as §2
# % is set by controls: 0 for no effect and ±100 for the full control effect; potency is the fitted concentration of half-maximal effect.
# Note: nearly all actives have a fitted effect of over 60% in size.
smiles,measurement,setting,value
C[C@H](NCc1ccc(OCc2cccc(F)c2)cc1)C(N)=O,Potency,[1],11.8 µM (active)
same,Potency,[2],9.35 µM (active)
same,Potency,[3],4.18 µM (active)
same,Potency,[4],20.9 µM (active)
NC(=NCCCCCCN=C(N)N=C(N)Nc1ccc(Cl)cc1)N=C(N)Nc1ccc(Cl)cc1,Potency,[1],13.2 µM (active)
same,Potency,[2],8.33 µM (active)
same,Potency,[4],inactive
CCOC(=O)[C@H](CCc1ccccc1)N[C@@H](C)C(=O)N1[C@@H](C(=O)O)C[C@H]2CCC[C@@H]21,Potency,[1],18.7 µM (active)
same,Potency,[5],37.2 µM (active)
same,Potency,[6],inactive
same,Potency,[4],inactive
O=c1c(O)c(-c2ccc(O)c(O)c2)oc2cc(O)ccc12,outcome,[5],inactive
same,outcome,[7],inactive
same,Potency,[6],inactive
same,Potency,[4],inactive
CCCCCN=C(N)NN=Cc1c[nH]c2ccc(OC)cc12,Potency,[1],7.43 µM (active)
same,Potency,[2],10.5 µM (active)
same,Potency,[3],13.2 µM (active)
COc1cc2c(cc1O)CCC1C2CC[C@@]2(C)C1CC[C@@H]2O (some centres not stated),Potency,[1],1.18 µM (active)
same,Potency,[2],3.32 µM (active)
same,Potency,[3],4.18 µM (active)
same,Potency,[4],inactive
CN[C@H](CC(C)C)C(=O)N[C@H]1C(=O)N[C@@H](CC(N)=O)C(=O)N[C@@H]2C(=O)N[C@H]3C(=O)N[C@H](C(=O)N[C@H](C(=O)O)c4cc(O)cc(O)c4-c4cc3ccc4O)[C@H](O)c3ccc(c(Cl)c3)Oc3cc2cc(c3O[C@@H]2O[C@H](CO)[C@@H](O)[C@H](O)[C@@H]2O[C@H]2C[C@](C)(N)[C@H](O)[C@H](C)O2)Oc2ccc(cc2Cl)[C@H]1O,outcome,[5],inactive
same,max response,[2],5.98%
same,max response,[3],-4.89%
same,outcome,[7],inactive
same,Potency,[6],inactive
same,Potency,[4],inactive
C[C@]12CC[C@@H]3c4ccc(O)cc4CC[C@H]3[C@H]1CC[C@H]2O,Potency,[1],20.9 µM (active)
same,Potency,[2],11.8 µM (active)
same,Potency,[6],inactive
same,Potency,[4],inactive
COc1ccc(Nc2cc(-c3cnc(N)nc3)nc(N3CCOCC3)n2)cn1,Potency,[5],2.64 µM (active)
same,Potency,[2],2.96 µM (active)
same,Potency,[3],3.32 µM (active)
CCc1ccc(C(=O)Nc2cc(CN3CCN(C)CC3)cc(C(F)(F)F)c2)cc1C#Cc1cnc2ccnn2c1,Potency,[1],10.5 µM (active)
same,Potency,[2],8.33 µM (active)
CC(C=CC1=C(C)CCCC1(C)C)=CC=CC(C)=CC(=O)Nc1ccc(O)cc1,Potency,[1],6.79 µM (active)
same,Potency,[2],38.2 µM (active)
same,Potency,[3],48.1 µM (active)
same,Potency,[6],inactive
same,Potency,[4],inactive
CCc1cnn2c(NCc3ccc[n+]([O-])c3)cc(N3CCCC[C@@H]3CCO)nc12,Potency,[1],0.0332 µM (active)
same,Potency,[3],0.105 µM (active)
same,Potency,[4],0.0833 µM (active)
CC(C)Oc1ccc(C(=O)N[C@H](CNC(=O)CN(C)C)Cc2ccc(-c3cn4cccc([C@H](C)O)c4n3)cc2)cc1Cl,Potency,[1],0.372 µM (active)
same,Potency,[2],0.332 µM (active)
same,Potency,[4],inactive
COc1cc(OC)c(C=CS(=O)(=O)Cc2ccc(OC)c(NCC(=O)O)c2)c(OC)c1,max response,[5],3.08%
same,Potency,[3],0.105 µM (active)
N#CC(=C(N)Sc1ccc(N)cc1)c1ccccc1C(F)(F)F,Potency,[5],1.66 µM (active)
same,max response,[2],-9.42%
same,Potency,[4],inactive
C[C@H]1[C@@H](OC(=O)CCC(=O)O)O[C@@H]2O[C@@]3(C)CC[C@@H]4[C@H](C)CC[C@@H]1[C@@]24OO3,Potency,[1],2.35 µM (active)
same,Potency,[2],18.7 µM (active)
same,Potency,[3],20.9 µM (active)
same,Potency,[4],inactive
CN1CCCN(C(=O)c2cccc(-c3ccc(C=C4C(=O)Nc5ccc(Cl)cc54)o3)c2)CC1,Potency,[1],1.32 µM (active)
same,Potency,[2],23.5 µM (active)
same,Potency,[4],inactive
Oc1ccc(-c2ccc(-c3cc(Nc4cccc(CNC5CC5)c4)n[nH]3)cc2)c(O)c1,Potency,[2],1.32 µM (active)
NC(=O)N1CCC(CC(=O)N2CCC([C@H]3c4ncc(Br)cc4CCc4cc(Cl)cc(Br)c43)CC2)CC1,Potency,[1],1.32 µM (active)
same,Potency,[5],10.5 µM (active)
same,max response,[3],-22.6%
same,Potency,[6],inactive
same,Potency,[4],inactive
O=[N+]([O-])c1cn2c(n1)OC[C@@H](OCc1ccc(OC(F)(F)F)cc1)C2,max response,[2],-6.53%
same,max response,[3],-7.72%
same,Potency,[6],inactive
same,Potency,[4],inactive
Cc1cnn(C)c1C(=O)Nc1cc(Nc2ccc3c(C=Cc4ccccn4)n[nH]c3c2)ccc1F,Potency,[1],3.72 µM (active)
same,Potency,[3],13.2 µM (active)
